The list is not random: actives were taken first. Their share in the collection is about 9%.
HTT ATP protect: qHTS Multiplex Assay to Identify Dual Action Probes in a Cell Model of Huntington: Cytoprotection (ATP). PC12 HTT-Q103 induced, cytoprotection, ATP luminescence, 40 h. 0.14% of 230,000 active. Potency, µM (titrated, usually from 56.4 µM), usual class: activators; note: nearly all actives have a fitted effect of over 45% in size
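Quantitative HTS on tebufenozide-induced (100 nM) PC12 cells expressing HTTQ103 exon 1–GFP; compounds tested as a concentration series; survival measured via cellular ATP.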
Lamin A splicing: qHTS Assay for Modulators of Lamin A Splicing | AID 1487, 2009 | Potency, µM (series often up to 46.1 µM), usual class: inhibitors | 0.01% of 200,000 active | HeLa LMNA splicing GFP/RFP minigene ratio, 48 h; active = well fitted inhibition curve with a large enough effect in the signal ratio, with a control signal flat, not every such curve was filed as active; inconclusive = small, poorly fitted or top-dose-only effect, or effect the other way, or a change in a side signal; the % refers to the signal ratio
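S3 HeLa stable clones carrying a lamin A-EGFP splicing minigene plus DsRed2 were seeded at 600 cells/well in Opti-MEM with 2% FBS, pin-dosed and incubated 48 h at 37°C. Acumen cytometry (488 nm) gave the GFP/RFP total-intensity ratio.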
HTT aggregate: qHTS Multiplex Assay to Identify Dual Action Probes in a Cell Model of Huntington: Aggregate Formation (GFP); PC12 HttQ103-GFP aggregates, Acumen cytometry, 40 h; Potency, µM (titrated, usually from 46.1 µM), usual class: inhibitors; 1.1% of 220,000 active; AID 1688, 2009; note: nearly all actives have a fitted effect of over 60% in size
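Ecdysone-promoter PC12 model expressing HTT exon 1 Q103 fused to GFP, induced by tebufenozide at 100 nM final. Compounds titrated; aggregates sized 1–25 µm scored on a 488 nm laser cytometer.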
HPGD block: qHTS Assay for Inhibitors of HPGD (15-Hydroxyprostaglandin Dehydrogenase); purified HPGD, NADH fluorescence kinetic, PGE2 substrate; Potency, µM, usual class: inhibitors; 15-hydroxyprostaglandin dehydrogenase [NAD(+)] (Homo sapiens), P15428; 4.3% of 150,000 active; active = well fitted inhibition curve with a large enough effect, not every such curve was filed as active; inconclusive = small, poorly fitted or top-dose-only effect, or another doubt; inactive = no such curve, though single readings can be large or run the other way
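20 nM HPGD preincubated 15 min at room temperature with compound in 50 mM Tris-HCl pH 8, 0.01% Tween 20. Started with 1 mM NAD+ and 30 uM prostaglandin E2; NADH fluorescence (360/450 nm) read 5 times over 30-s intervals, last minus first.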
Luc counter: Counterscreen for Luciferase (Kinase-Glo TM) Inhibition; 0.28% of 200,000 active; Kinase-Glo luciferase, ATP luminescence, 8 min; Potency, µM (doses to about 38.3 µM), usual class: inhibitors; Luciferin 4-monooxygenase (Photuris pensylvanica), Q27757; note: nearly all actives have a fitted effect of over 60% in size
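Recombinant Kinase-Glo luciferase, 10 uM ATP (linear range), luciferin; imidazole pH 7.2 / KCl / MgCl2 / Tween / BSA buffer; 8 min RT; luminescence.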
ALDH1A1 inh: qHTS Assay for Inhibitors of Aldehyde Dehydrogenase 1 (ALDH1A1); Aldehyde dehydrogenase 1A1 (Homo sapiens), P00352; Purified ALDH1A1, NADH fluorescence, propionaldehyde substrate; Potency, µM (titrated, usually from 75.3 µM), usual class: inhibitors; 7.3% of 220,000 active; active = well fitted inhibition curve with a large enough effect, not every such curve was filed as active; inconclusive = small, poorly fitted or top-dose-only effect, or another doubt; inactive = no such curve, though single readings can be large or run the other way
Target sequence (P00352 whole entry, looked up): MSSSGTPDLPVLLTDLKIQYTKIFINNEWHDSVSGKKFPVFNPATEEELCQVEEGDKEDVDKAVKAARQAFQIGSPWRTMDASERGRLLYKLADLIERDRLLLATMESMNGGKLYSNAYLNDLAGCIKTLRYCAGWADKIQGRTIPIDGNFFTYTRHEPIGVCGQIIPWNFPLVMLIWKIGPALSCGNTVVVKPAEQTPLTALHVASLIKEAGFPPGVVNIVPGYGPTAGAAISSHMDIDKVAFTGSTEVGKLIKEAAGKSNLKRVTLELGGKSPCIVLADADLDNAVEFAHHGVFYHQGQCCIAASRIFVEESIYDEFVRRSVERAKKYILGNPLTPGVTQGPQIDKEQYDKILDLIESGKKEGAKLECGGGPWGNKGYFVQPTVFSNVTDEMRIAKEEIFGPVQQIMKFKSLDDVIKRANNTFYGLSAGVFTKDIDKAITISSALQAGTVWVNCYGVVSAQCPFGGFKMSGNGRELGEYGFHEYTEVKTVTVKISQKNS
Numbers stand for hits; [ ] = remark or other dose. Unless noted, calls come from the whole dose curve; as a rule, active = well fitted curve in the direction sought with a large enough effect; inconclusive = small, poorly fitted or top-dose-only effect, or another doubt; inactive = no such curve, though single readings can be large; an effect the other way counts as inactive or inconclusive.

NNC(=O)c1cccc(S(=O)(=O)Nc2cc(Cl)ccc2Cl)c1 was read as HTT ATP protect inactive[10 µM] and HTT aggregate inactive[9.22 µM].
For COc1ccc2cc(S(=O)(=O)N3CCCCC3)ccc2c1S(=O)(=O)N1CCCCC1 the results were HTT ATP protect inactive[0.074 µM], Lamin A splicing inconclusive, HTT aggregate inactive, HPGD block inactive, Luc counter inactive and ALDH1A1 inh 0.18µM.
Screening Nc1ccc(N(CCO)CCO)cc1 returned HTT ATP protect inactive[10 µM], Lamin A splicing inactive, HTT aggregate inactive[9.22 µM], Luc counter inactive and ALDH1A1 inh 15.8µM.
Screening COc1ccc(Nc2ncnc3c2cnn3Cc2ccccc2)cc1 returned HTT ATP protect inactive[10 µM], Lamin A splicing inconclusive, HTT aggregate inactive, HPGD block 22µM, Luc counter inactive and ALDH1A1 inh 8.9µM.
Screening COc1cc(S(=O)(=O)N2CCCCC2)ccc1NC(=O)Cc1ccccc1 returned HTT ATP protect inactive, Lamin A splicing inactive, HTT aggregate inactive, HPGD block inactive, Luc counter inactive and ALDH1A1 inh inconclusive.
`CCCCOc1ccc(-c2c(C#N)c(N)nc(SCC(N)=O)c2C#N)cc1` gave HTT ATP protect inactive[10 µM], Lamin A splicing inactive, HTT aggregate inactive, HPGD block 28µM, Luc counter inactive and ALDH1A1 inh inconclusive.
O=C(O)c1ccccc1-n1cccc1C(=O)O was read as HTT ATP protect inactive[10 µM], Lamin A splicing inactive, HTT aggregate inactive[9.22 µM] and ALDH1A1 inh inactive.
Screening O=C(/C=C/c1ccc(F)cc1)NCc1cccs1 returned HTT ATP protect inactive[10 µM], Lamin A splicing inactive, HTT aggregate inactive, HPGD block inactive, Luc counter inactive and ALDH1A1 inh inactive.
Screening Cc1cc(NC(=O)c2cc(CC(C)C)on2)no1 returned HTT ATP protect inactive, Lamin A splicing inactive, HTT aggregate inactive, HPGD block inactive, Luc counter inactive and ALDH1A1 inh inconclusive.
O=C(CN1C(=O)NC2(CCCCCC2)C1=O)NCc1ccco1 was read as HTT ATP protect inactive, Lamin A splicing inactive, HTT aggregate inactive, HPGD block inactive, Luc counter inactive and ALDH1A1 inh inconclusive.
Screening CC(=O)c1ccc(N2CCN(c3ccc(C(N)=O)cc3[N+](=O)[O-])CC2)cc1 returned HTT ATP protect inactive, HTT aggregate inactive, Luc counter inactive and ALDH1A1 inh inactive.
`CSc1ccc(Cl)c(C(=O)NC2CCCC2)c1` gave HTT ATP protect inactive, Lamin A splicing inactive, HTT aggregate inactive, HPGD block 16µM, Luc counter inactive and ALDH1A1 inh inactive.
Screening CCOc1ccc(-n2c(SCc3ccc([N+](=O)[O-])cc3)nnc2-c2ccccc2)cc1 returned HTT ATP protect inactive[10 µM], Lamin A splicing inconclusive, HTT aggregate 20µM, HPGD block inactive, Luc counter inactive and ALDH1A1 inh inactive.
For CC(C)C[C@H](NC(=O)c1nc[nH]c1C(=O)N[C@@H](CCCCNC(=O)OC(C)(C)C)C(=O)OC(C)(C)C)C(=O)OC(C)(C)C the results were HTT ATP protect inactive[10 µM] and HTT aggregate inactive[9.22 µM].
For COc1cc(/C=C2\SC(=S)N(C(Cc3ccccc3)C(=O)O)C2=O)ccc1O (configuration not stated) the results were HTT ATP protect inactive[10 µM] and HTT aggregate inactive[9.22 µM].
`O=c1c2ccccc2c(C=NCCCN2CCOCC2)c(O)n1Cc1ccccc1` gave HTT ATP protect inactive[10 µM], Lamin A splicing inconclusive, HTT aggregate inactive, HPGD block inactive, Luc counter inactive and ALDH1A1 inh 14µM.
For Cc1cc(C(=O)COC(=O)c2cc(O)c3ccccc3c2O)c(C)n1CC1CCCO1 (configuration not stated) the results were HTT ATP protect inactive, HTT aggregate inactive, Luc counter inactive and ALDH1A1 inh 28µM.
Screening Cc1ccc(CNC(=O)CCCOc2cc(=O)n(C)c3ccccc23)o1 returned HTT ATP protect inactive[10 µM], Lamin A splicing inactive, HTT aggregate inconclusive, HPGD block inactive, Luc counter inactive and ALDH1A1 inh 20µM.

Screening data deposited in PubChem BioAssay by National Center for Advancing Translational Sciences (NCATS).
